Screening results as filed in PubChem BioAssay.
Rows were chosen to be rich in hits. Some 8.8% of all compounds tested hit in one or more screens of this group.
KB-V1 MDR tox: KB-V1 MDR subline cytotoxicity. AID 1347076. Potency, µM (titrated, usually from 46.1 µM), hits mostly cytotoxic. KB-V1 MDR cells viability, CellTiter-Glo, 72 h. 400,000 compounds, 3.4% hits; also: nearly all actives have a fitted effect of over 60% in size
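Cytotoxicity via CellTiter-Glo luminescence after 72 h compound exposure at 37 degrees C. Cells: drug-selected KB-V1 line, DMEM phenol-red free plus 10% FBS. Compounds tested at multiple concentrations; normalized data fitted to concentration-effect curves.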
KB-3-1 tox: kills parental KB-3-1 adenocarcinoma cells. Potency, µM (doses to about 46.1 µM), hits mostly cytotoxic. 400,000 compounds, 1.4% hits. KB-3-1 viability, CellTiter-Glo ATP luminescence, 72 h; also: nearly all actives have a fitted effect of over 60% in size
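Cytotoxicity in the drug-sensitive parental line KB-3-1 was scored as loss of CellTiter-Glo luminescence following 72 h incubation with compound. Values come from curve fitting of normalized concentration-response data.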
IL-1B inflam inh: inhibitors of inflammasome signaling (IL-1 beta secretion) | 360,000 compounds, 4.7% hits | activity change, % at 57.5 µM | AID 743279 | THP-1 LPS/ATP IL-1B secretion, AlphaLISA, 16 h; hits give low values; in the data active = activity change below about -50%; inconclusive = mostly about -30% to -49%
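Secreted IL-1B measured by AlphaLISA bead assay after 16 h compound exposure of THP-1 cells; compounds (final up to 57.5 uM) added 1 h before LPS (250 ng/mL) and ATP (1.25 mM) stimulation; lower signal means less secretion.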
HT1080-NT tox: kills 2HG-producing HT-1080-NT fibrosarcoma cells | Potency, µM (series often up to 46.1 µM), most hits filed as cytotoxic | 360,000 compounds, 1.6% hits | HT-1080-NT fibrosarcoma viability, CellTiter-Glo ATP luminescence, 48 h;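 also: NT is the 2HG producing partner of a matched IDH1 knockdown line; nearly all actives have a fitted effect of over 55% in size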
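Fibrosarcoma NT cells, 750 per well in 5% FBS RPMI, were exposed to compound for 48 hours. Viability: CellTiter-Glo luminescence.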
HT1080 IDH1KD tx: HT-1080 IDH1 knockdown cell toxicity (counter line). HT-1080 IDH1 knockdown viability, ATP luminescence, 48 h. Potency, µM (series often up to 46.1 µM), most hits filed as cytotoxic. 360,000 compounds, 2% hits. AID 686971
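Knockdown cells (IDH1KD HT-1080) received compounds 2 h after plating at 750 cells/well and were kept 48 h at 37 °C in 5% FBS RPMI. A CellTiter-Glo luminescence read gave % activity for curve fitting.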
A number is an active result; 0 = inactive; ? = inconclusive; - = not tested or not shown; ! = not confirmed by another sample; [ ] = remark or other dose. Unless noted, calls follow the shape of the dose curve; as a rule, active = well fitted curve in the direction sought with a large enough effect; inconclusive = small, poorly fitted or top-dose-only effect, or another doubt; inactive = no such curve, though single readings can be large; an effect the other way counts as inactive or inconclusive.

SMILES	KB-V1 MDR tox	KB-3-1 tox	IL-1B inflam inh	HT1080-NT tox	HT1080 IDH1KD tx
CC1(Cc2ccc(Cl)cc2)C(=O)Nc2c(Cl)ccc(Cl)c21 (stereo not drawn)	0	0	0	?	?
C[C@H]1CN([C@@H](C)CO)C(=O)Cc2cc(NC(=O)CCC(F)(F)F)ccc2O[C@H]1CN(C)S(C)(=O)=O	0	0	0	0	0
CCOC1=C2CN(S(=O)(=O)c3ccc(C)cc3)[C@H](c3ccccc3)C[C@H]2[C@H]2C(=O)N(c3ccccc3)C(=O)[C@H]2C1	0	0	0	0	0
N#C/C(=C\c1cccc(OCC(=O)O)c1)c1nc2ccccc2[nH]1	0	0	0	0	0
Cc1c(C(=O)NCc2ccccc2)oc2ccc(S(=O)(=O)N3CCCC3)cc12	0	0	0	0	?
O=S(=O)(Nc1nc2ccccc2nc1Nc1cccc(S(=O)(=O)N2CCCCC2)c1)c1ccccc1	7.31µM	14.6µM	0	6.51µM	?
CC(=O)c1ccc(-c2cnc3c(NC=O)cc(-c4ccccc4Oc4ccccc4)cn23)cc1	?	12µM	0	?	?
C=CCS(=O)(=O)c1nc2ccccc2s1	23µM	?	-115	0	0
O=C(NCc1ccco1)c1ccc(COc2ccccc2Cl)cc1	0	0	-57	0	0
C/C(=N/NC(=O)c1ccco1)c1cccc(NC(=O)c2ccc(C)s2)c1	10.3µM	0	0	0	0
Cc1c(C(=O)N2CCOCC2)sc2ncnc(N3CCc4ccccc4C3)c12	0	0	0	0	0
O=C(Cc1ccc(Cl)cc1)NCCc1ccc(F)cc1	0	0	0	0	0
Cc1cc(C)cc(C(=O)N2CC(=O)Nc3ccccc32)c1	3.3µM	?	0	1.2µM	0.52µM
O=C(CCl)N(c1ccccc1)c1c[nH]c2ccccc12	16µM	16µM	-100	?	6.5µM
COc1ccccc1CNC(=O)c1ccc(N2CCOCC2)c([N+](=O)[O-])c1	0	0	-55	0	0
O=C(Nc1ccc(F)c(Cl)c1)C1Cc2c(-c3ccc4c(c3)OCO4)ccnc2O1 (stereo not drawn)	0	0	?	16µM	26µM
CCOC(=O)N1CCN(C(=O)CN(C)S(=O)(=O)c2ccc(OCC)cc2)CC1	?	0	0	0	0
O=C(Cc1ccccc1)Nc1cccc([N+](=O)[O-])c1	0	0	0	0	0
COc1cc(CNCc2ccncc2)cc(Br)c1OCc1ccccc1F	3.7µM	4.1µM	?	?	?
CC(=O)N1CCc2cc(S(=O)(=O)NCCC3=CCCCC3)ccc21	?	0	0	0	21µM
COc1cc(OC)c(OC)cc1/C=c1\[nH]c(=O)/c(=C/c2cc(OC)c(OC)cc2OC)[nH]c1=O	0	?	-	-	-
CN(C)c1nc(Cl)nc(N(C#N)CCOc2ccccc2)n1	0	0	-86	0	0
COc1cc(C2c3cc4c(cc3OC(N3CCOCC3)C2C)OCO4)cc(OC)c1OC(C)=O (stereo not drawn)	?	?	0	?	?
O=c1[nH]c2cc3c(cc2cc1CN(Cc1cccnc1)Cc1nnnn1Cc1ccco1)OCCO3	0	0	0	0	?
O=C(CNc1cccc(C(F)(F)F)c1)N/N=C/c1cccc(Br)c1	0	0	0	0	0
SMILES	KB-V1 MDR tox	KB-3-1 tox	IL-1B inflam inh	HT1080-NT tox	HT1080 IDH1KD tx
Cc1oc2ncn(CC(C)C)c(=O)c2c1C(=O)NCc1cccc(Cl)c1	0	0	-	-	-
CC(=O)Oc1ccc(/C(C)=N\N2CCN(Cc3ccc(Cl)cc3)CC2)cc1	0	0	0	0	0
CCOCCCn1c(SCC(=O)Nc2ccc3[nH]c(=O)[nH]c3c2)nc2ccccc2c1=O	0	?	-54	0	0
O=C(OCCN1C(=O)c2cccc3c(N4CCOCC4)ccc(c23)C1=O)c1ccccc1Cl	0	?	0	0	?
Clc1ccc(Cn2c(-c3cccnc3Cl)nc3ccccc32)cc1	0	0	0	0	0
COc1ccc(-c2cc(C(F)(F)F)nc(SCC(=O)NCc3cccs3)n2)cc1	18µM	0	0	0	?
OCC1(Cc2ccccc2)CCCN(Cc2cn[nH]c2-c2ccccc2)C1 (stereo not drawn)	0	0	0	0	0
CCO[C@@H]1OC(C(=O)N2CCN(Cc3ccc4c(c3)OCO4)CC2)=C[C@H](c2ccc(Br)cc2)[C@H]1CCCO	0	0	?	0	0
COc1ccc(C(=O)C2CCN(C(=O)c3ccco3)CC2)cc1	23µM	0	0	0	0
COc1cc(C(=O)O)ccc1OCc1c(C)noc1C	0	0	0	0	0
COc1cc(/C=C/c2c([N+](=O)[O-])c(=O)n(C)c(=O)n2C)cc(OC)c1OC	0	0	0	0	?
C=CCn1c(C)cc(-c2csc(NCC)n2)c1C	?	0	-55	?	?
O=Cc1cc2ccccc2nc1SCCCF	0	?	0	16.4µM	7.31µM
CN1C(=O)CC(C(=O)Nc2ccccc2F)SC1=Nc1ccc2c(c1)OCO2 (stereo not drawn)	0	0	0	0	0
COc1ccc(N2CCN(C(=O)CCNS(=O)(=O)c3cccs3)CC2)cc1	0	0	0	0	0[9.24 µM]
CC(C)N(C(=S)NCc1ccccc1)c1ccccc1	?	0	-50	0	0
Cc1cccc(Nc2nc(NCc3ccco3)c3ccccc3n2)c1	14.6µM	?	-98.1	?	18.4µM
Cc1nnc(NC(=O)c2ccc(S(=O)(=O)N3CCCCC3)cc2)s1	0	0	0	0	0
Cc1ccc[n+](C(C(=S)NCc2ccco2)=C([O-])c2ccccc2Cl)c1	20.6µM	0	0	0	0
CCCCCCc1cc2cc(C(=O)NCc3ccccc3)c(=N)oc2cc1O	0	0	0	0	0
Cc1[nH]c2ccc(F)cc2c1CCN(Cc1cccnc1)C(=S)Nc1ccccc1	0	0	0	0	0
Cc1ccc(CC(=O)Nc2ccc(F)c([N+](=O)[O-])c2)cc1	0	0	0	0	0
COc1ccccc1CNc1nc(Nc2ccc(C)cc2C)c2sccc2n1	?	?	?	21µM	23µM
COc1ccc(C2=NS(=O)(=O)N(C)C(C(=O)Nc3ccc(C(C)=O)cc3)=C2)cc1OC	0	0	-97	0	0
Cc1c(C(=O)N(C)CCCCN2CCOCC2)oc2c(F)cccc12	0	0	0	0	0
CC(=O)Nc1ccc(-c2ccnc3c2CC(C)(C(=O)NC(C)C)O3)cc1 (stereo not drawn)	0	0	0	?	0
Cc1ccc2sc(N(CCCN(C)C)C(=O)c3ccc(S(=O)(=O)N(C)C4CCCCC4)cc3)nc2c1C	18µM	23µM	?	0	?
CC(=O)C[C@H](O)CC(=O)[C@H]1OC(=O)CCCCCCCc2ccccc21	0	0	0	0	0
CCOc1cccc(CN2CCC(n3nccc3NC(=O)c3ccc4c(c3)OCO4)CC2)c1	-	-	0	0	0
